Compounds without any hit were thinned out: in the full panel of roughly 83,000, 20% have a hit.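 Note: values are percent growth. 100 is the growth of untreated cells, values between 100 and 0 indicate rising inhibition; between -100 and 0 indicates cell death.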 A number with no mark means an inactive call. Calls of active or inactive are those of the source. The calls were made as follows: active = growth percent below 10; inactive = the rest.

Common to all, as to experiment: NCI-60 one-dose screen, 48 h (100 = growth as untreated, 0 = no growth, -100 = all killed)
What all share (conditions): 10 µM unless noted

Experiment [1] relates to RPMI-8226 leukemia.
Experiment [2] concerns OVCAR-8 ovarian.
In experiment [3] the test system is OVCAR-5 ovarian.
Experiment [4] deals with OVCAR-4 ovarian.
Experiment [5] has as its system SK-OV-3 ovarian.
The subject of experiment [6] is IGROV1 ovarian.
In experiment [7] the test system is OVCAR-3 ovarian.
The subject of experiment [8] is HS 578T breast.
The subject of experiment [9] is NCI/ADR-RES ovarian.
Experiment [10] deals with T-47D breast.

With `COc1cc2nc3c(=O)n(CCN(C)C)cnn3c(=O)c2cc1OC`, the growth is 121% in [1]; 111% in experiment [2]; 99% in [3]; 101% in [4]; 104% in experiment [5]; 100% in [6]. The growth in [7] is 103%; in experiment [8], 92.8%; in experiment [9] it was 98.3%; in experiment [10], 112%.

`CCOC(=O)c1c(C)nc2c(c1N)/C(=C/c1ccc[nH]1)C(=O)N2Cc1ccc(C(F)(F)F)cc1`: the growth in experiment [1] is 104%; in experiment [2], 28.5%; in [3], 74.5%; in experiment [4], 12.6%; in experiment [5], 21.9%; in experiment [6], 54.7%. Further, the growth in [7] is 47.7%; in [8], 38%; in [9] it was 49.7%; in [10], 24.8%.

For `CCCCCOC(=O)c1ccccc1O`, the growth in [1] was 102%; in experiment [2] it was 107%; in [3] it was 105%; in [4], 95.9%; in [5], 92.2%; in experiment [6] it was 111%. The growth in [7] is 102%; in [8] it was 103%; in [9], 110%; in experiment [10] it was 85.8%.

As to `O=c1nc(-c2ccccc2)c2cc(-c3ccc(N4CCCC4)nc3)ccc2[nH]1`, the growth is 71.6% in experiment [1]; 89.2% in experiment [2]; 98.7% in [3]; 85.3% in experiment [4]; 80.6% in experiment [5]; 66.1% in [6]. Also, the growth in experiment [7] is 44.7%; in experiment [8] it was 67.8%; in experiment [9] it was 63.9%; in [10] it was 62.3%.

Turning to `O=C(Nc1ccccc1)NS(=O)(=O)c1c[nH]c(=S)[nH]c1=O`, the growth in experiment [1] is 103%; in experiment [2], 94.9%; in experiment [3], 113%; in experiment [4], 105%; in experiment [5], 69.9%; in experiment [6], 106%. Also, the growth in experiment [7] is 110%; in experiment [8], 108%; in experiment [9] it was 104%; in experiment [10], 75.1%.

Consider `O=c1c2ccccc2n(CC(O)CN2CCCC2)c2c(Br)cccc12` (stereo not given), for which the growth in experiment [1] is 44.9%; in [2], 94.1%; in [3], 76.3%; in [4], 108%; in experiment [5], 101%; in experiment [6], 93.3%. For the same molecule, the growth is 106% in experiment [7], 98.9% in [8], -14.8% (active) in experiment [9] and 93.4% in [10].

Regarding `COCCOCCOCc1n(Cc2ccc3ccccc3c2)c2ccccc2[n+]1Cc1ccc2ccccc2c1`, the growth in experiment [1] is -6.22% (active); in experiment [2] it was 9.98% (active); in [3] it was 21.4%; in experiment [4], 17%; in [5], 2.88% (active); in experiment [6], -7.12% (active). In addition, the growth in experiment [7] is 7.16% (active); in [8], 39.9%; in [9], 105%; in [10], -3.39% (active).

With `O=C1NN(c2ccccc2)C(c2ccc(Cl)cc2)N2CCC[C@H]12` (stereo not given in full), the growth in experiment [1] is 102%; in [2] it was 98.1%; in experiment [3], 103%; in [4] it was 95.7%; in experiment [5], 107%; in experiment [6], 98.6%. In addition, the growth in experiment [7] was 93.4%; in experiment [8], 91.6%; in experiment [9] it was 93.1%; in experiment [10], 100%.

Turning to `CCOC(=O)CC[C@H](NC(=O)c1ccc(NC)c2ccccc12)C(=O)OCC`, the growth in experiment [1] was 91.2%; in experiment [2] it was 94.7%; in experiment [3], 101%; in [4] it was 104%; in experiment [5], 92.8%; in [6], 105%. Further, the growth in [7] is 102%; in [8], 105%; in experiment [9] it was 104%; in experiment [10] it was 93.8%.

On to `C=C1C(=O)O[C@H]2[C@H]1CC/C(C=Nc1c(N)cc(C(F)(F)F)cc1Br)=C\CC[C@@]1(C)O[C@@H]21`, for which the growth in experiment [1] was -23.4% (active); in experiment [2], -8.6% (active); in [3], 42.8%; in [4], 55.3%; in [5] it was 83.1%; in experiment [6] it was -9.71% (active). The growth was -91.9% (active) in experiment [7], 6.58% (active) in experiment [8], 9.14% (active) in [9] and -16.3% (active) in [10].

In the case of `CC1CCCN(CCCCCOc2ccc3oc4ccc(Cl)cc4c(=O)c3c2)C1` (stereo not given), the growth is 61.8% in [1]; 75% in experiment [2]; 70.4% in experiment [3]; 63.2% in experiment [4]; 91.9% in experiment [5]; 68.7% in experiment [6]. The growth is 76.6% in [7], 84.7% in experiment [8], 73% in [9] and 64.8% in experiment [10].

Regarding `N#Cc1ccc(N2Cc3cc(Cl)ccc3OC3=C2C(=O)N(Cc2ccccc2)C3=O)cc1`, the growth in [1] is -23.3% (active); in experiment [2], 4.56% (active); in experiment [3], -5.13% (active); in [4], -7.68% (active); in [5], 94.2%; in experiment [6] it was 13%. Besides, the growth in experiment [7] was -82.1% (active); in experiment [8], 38.1%; in experiment [9], 6.99% (active); in [10] it was -60.1% (active).

On to `Cn1c2c(c3ccc(-c4ccn[nH]4)cc3c1=O)C(=O)c1ccccc1-2`, for which the growth was -11.6% (active) in [1]; 29.4% in experiment [2]; 86% in [3]; 74% in experiment [4]; 74.2% in experiment [5]; 45.6% in experiment [6]. Further, the growth was 60.3% in experiment [7], 85.8% in experiment [8], 53.2% in experiment [9] and 32.2% in [10].

For the origin of these results see PubChem BioAssay (NCI).
